Assay outcomes deposited in PubChem by National Center for Advancing Translational Sciences (NCATS).
Most compounds without a hit are left out; they make up all but 10% or so of the library.
Pf growth 96h = inhibits malaria parasite growth, 96 h; P. falciparum luciferase reporter growth, 96 h; Potency, µM (highest dose often 28.7 µM), inactives show at the top dose activity change, negative = inhibition, usual class: inhibitors; 6.9% of 320,000 active; AID 504834; active = well fitted inhibition curve with a large enough effect; inconclusive = small, poorly fitted or top-dose-only effect, or another doubt; inactive = no such curve, though single readings can be large or run the other way; note: % is set by controls: 0 for no effect and ±100 for the full control effect
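P. falciparum expressing integrated firefly luciferase, in erythrocytes at 2% hematocrit, 0.05% parasitemia, incubated with compounds 96 h at 37 C, 5% CO2. Growth inhibition read as loss of luminescence; two-generation exposure targets delayed-death apicoplast inhibitors.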
NS1 function inh = influenza NS1 inhibition; 0.4% of 270,000 active; AID 2326; Potency, µM (series often up to 46.1 µM), inactives show top-dose activity, positive = more growth; note: actives are rising curves; nearly all actives have a fitted effect of over 50% in size
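OD600 was taken as the measure of yeast growth restored by compound in an NS1-expressing S. cerevisiae strain. Cells had been washed out of glucose medium and diluted 1:100 into galactose -URA medium, pH 6.0.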
Pf growth 48h = P. falciparum growth inhibition at 48 hours (one generation); Potency, µM (top dose mostly 28.7 µM), for inactives: top-dose activity change, negative = inhibition, most hits filed as inhibitors; 5.9% of 310,000 active; P. falciparum luciferase growth in erythrocytes, 48 h; active = well fitted inhibition curve with a large enough effect; inconclusive = small, poorly fitted or top-dose-only effect, or another doubt; inactive = no such curve, though single readings can be large or run the other way; note: % is set by controls: 0 for no effect and ±100 for the full control effect
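A one-generation exposure of luciferase-tagged malaria parasites in RPMI 1640/Albumax erythrocyte culture, 37 C and 5% CO2. Inhibition is inferred from decreased luminescence after adding detection reagent.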
SARS PLpro yeast = blocks SARS-CoV papain-like protease in a yeast assay. S. cerevisiae expressing SARS-CoV PLpro, growth rescue. Potency, µM (highest dose often 32.9 µM), without a hit: at the highest dose activity, positive = growth rescue, usual class: activators. 0.19% of 330,000 active; note: 0% is about no effect; nearly all actives have a fitted effect of over 55% in size
Numbers without * were called inactive; ? = inconclusive; . = no result shown. Unless noted, calls come from the whole dose curve. Potency is the fitted concentration of half-maximal effect.

SMILES	Pf growth 96h	NS1 function inh	Pf growth 48h	SARS PLpro yeast
Cc1ccc(S(=O)(=O)/N=C2\C(=O)c3ccccc3C([O-])=C2n2cc[n+](CCC(C)C)c2)cc1	3.29µM*	6.2%	13.1µM*	-2.1%
Cc1cccc(-c2nc3c(s2)CCc2onc(-c4ccc(Br)cc4)c2-3)c1	70.8%	-1.5%	82.9%	-5.4%
CC(C)n1cc(C(=O)c2cc(Br)ccc2O)cc(C#N)c1=O	2.62µM*	-7.7%	.	12.8%
CCCSc1ccc([C@@H]2[C@H]3C(=O)N(C)C(=O)[C@H]3[C@]3(C(=O)OC)CCCN23)cc1OC	.	.	.	-18.0%
CC(=O)n1c2ccccc2c2nc3ccccc3nc21	2.62µM*	5.0%	44.3%	1.4%
CC(C)(C)OC(=O)CNC(=O)c1nc[nH]c1C(=O)N1CCN(C(=O)OC(C)(C)C)CC1	137.3%	-3.6%	6.2%	-0.8%
COc1ccc(C2CC(O)(c3ccccc3)Oc3cc(OC)cc(OC)c32)cc1 (stereo unspecified)	?	28.0%	?	-10.5%
CCN(CC)S(=O)(=O)N1CCC(C(=O)NCc2ccco2)CC1	2.3%	.	15.2%	2.4%
CCOc1ccc(S(=O)(=O)N2CCN(C(=S)NCc3ccco3)CC2)cc1	2.33µM*	-12.4%	2.94µM*	-15.6%
CC1CC(C)CN(C(=O)c2nn(C)c3c2CSc2ccccc2-3)C1 (stereo unspecified)	5.86µM*	-42.8%	?	-9.4%
CC1(C)S[C@@H]2[C@H](NC(=O)COc3ccccc3)C(=O)N2C1C(=O)OCc1cc2ccccc2n1S(=O)(=O)c1ccccc1 (stereo partly specified)	13.1µM*	19.8%	-15.9%	6.8%
COc1cc2nc(N3CCN(C(=O)[C@H]4COc5ccccc5O4)CC3)nc(N)c2cc1OC	3.7µM*	-5.8%	3.7µM*	-4.5%
COc1cc2[nH]c(=O)n(CCC(=O)N3CCN(Cc4ccc5c(c4)OCO5)CC3)c(=O)c2cc1OC	-22.9%	.	-23.0%	-4.1%
CC(=O)N1N=C(c2ccco2)CC1c1ccco1 (stereo unspecified)	-3.1%	13.0%	-4.3%	-2.6%
CC1(OC(=O)CCc2ccccc2)C(=O)C=C2C=C(c3ccc(C#N)cc3)N(C3CC3)C=C2C1=O (stereo unspecified)	?	5.9%	13.1µM*	4.1%
CCN1C(=O)[C@@H]2[C@@H](c3ccc(SC4CCCCC4)c(OC)c3)N3CCC[C@@]3(C(=O)OC)[C@@H]2C1=O	?	.	8.28µM*	-23.8%
CS(=O)(=O)N(CC(N)=O)c1cccc(Br)c1	3.7µM*	0.0%	6.9%	-4.1%
CCOC(=O)C1=C(CNCCOc2ccc(OC)cc2)NC(=O)NC1c1ccc2c(c1)OCO2 (stereo unspecified)	?	.	11.7µM*	1.5%
CCOCc1cnc(C)nc1NCC(=O)c1c(C)n(C)c2ccc(OC)cc12	-6.2%	-4.8%	7.38µM*	-4.1%
C(#Cc1ccccc1)C[N+]1(CC#Cc2ccccc2)CCCC1	?	-9.3%	2.33µM*	-8.9%
O=C(Nc1ccccc1[N+](=O)[O-])C1COc2ccccc2O1 (stereo unspecified)	11.7µM*	-7.8%	133.3%	-4.4%
OCCN1CCOCCOc2ccccc2OCCOCC1	164.5%	-2.2%	19.5%	-3.8%
CCOC(=O)N1CCc2c(sc3ncn(C)c(=O)c23)C1	?	-2.1%	-4.4%	-5.9%
N#Cc1c(N)sc(=S)c2c1CCN(Cc1ccccc1)C2	129.6%	-13.0%	10.4µM*	-21.5%
CC(C)[C@H](NC(=O)C1CCN(S(=O)(=O)c2ccc(F)cc2)CC1)C(=O)NCc1ccco1	-23.7%	1.4%	8.2%	24.3%
O=C(Nc1ccccc1N1CCCC1)C1CCCO1 (stereo unspecified)	25.3%	.	4.7%	-2.5%
COc1ccc(S(=O)(=O)N2CCCOC2CNC(=O)C(=O)NCc2ccncc2)cc1 (stereo unspecified)	-0.6%	19.7%	-4.7%	4.1%
COc1cc(CNCCCSc2nnnn2C)cc(Br)c1OC	?	.	-17.7%	1.6%
CCS(=O)(=O)c1nc(S(=O)(=O)c2ccc(Cl)cc2)c(NCCCN2CCCC2=O)s1	?	-9.3%	-12.7%	2.7%
